An excerpt weighted towards active compounds, which were near 11% of everything screened.
Pf growth 96h = Primary qHTS for delayed death inhibitors of the malarial parasite plastid, 96 hour incubation. P. falciparum luciferase reporter growth, 96 h. Potency, µM (doses to about 28.7 µM), hits mostly inhibitors. 320,000 tested, 6.9% active. AID 504834, 2011
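Two-generation exposure (96 h) targets delayed-death phenotype. Reporter parasites carrying integrated firefly luciferase, in red cells at 2% hematocrit and 0.05% parasitemia final, kept at 37 C, 5% CO2; luminescence loss indicates inhibition.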
Pf growth 48h = Primary qHTS for delayed death inhibitors of the malarial parasite plastid, 48 hour incubation; P. falciparum luciferase growth in erythrocytes, 48 h; Potency, µM (top dose mostly 28.7 µM), most hits filed as inhibitors; 310,000 tested, 5.9% active; AID 504832, 2011
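Luminescence readout; reporter = integrated firefly luciferase in P. falciparum. RBC culture at 2% hematocrit, 0.1% parasitemia final, 37 C/5% CO2; decreased signal taken as growth inhibition.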
HCV inhibitor = qHTS Assay for Inhibitors of Hepatitis C Virus (HCV). Huh7.5.1 HCVcc-Cre infection, luciferase reporter, 44 h. Potency, µM (highest dose often 41.8 µM), hits mostly inhibitors. 340,000 tested, 3.4% active. AID 651820, 2012
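Luciferase read-out (15 sec integration) after a 15 min room-temperature substrate step quantifies HCVcc-Cre infection. Cells, 1,000 per well, had compound added 4 h post-plating, then virus at ~0.5 moi, and were cultured 44 h.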
AMA1-RON2 inh = qHTS for Inhibitors of AMA1-RON; Towards Development of Antimalarial Drug Lead: Primary Screen; Plasmodium falciparum AMA1 (3D7) - RON2 peptide interaction; AlphaScreen AMA1-biotinylated RON2 peptide binding; Potency, µM (series often up to 58.2 µM), hits mostly inhibitors; 360,000 tested, 0.2% active; AID 720542, 2013; note: nearly all actives have a fitted effect of over 45% in size
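AMA1 (3D7) with his tag at 25 nM final met compounds first, then biotinylated RON2 peptide at 25 nM; detection used donor plus acceptor beads, 10 µg/mL apiece, read by AlphaScreen after 30 min at room temperature.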
Each line names hits and unclear results; the compound was inactive in the other large screens; ! = repeats disagree. Calls come from the whole dose curve; as a rule, active = well fitted curve in the direction sought with a large enough effect; inconclusive = small, poorly fitted or top-dose-only effect, or another doubt; inactive = no such curve, though single readings can be large; an effect the other way counts as inactive or inconclusive.

Cc1cc(C)c(C)c(N=Nc2nc3ccccc3n2C)c1C	HCV inhibitor inconclusive, AMA1-RON2 inh 11µM
O=C(Cc1ccsc1)N1CCN(S(=O)(=O)c2ccccc2F)CC1	none
O=S(=O)(NC1c2cccc3cccc(c23)C1N1CCNCC1)c1ccc(Cl)cc1 (stereo not given)	Pf growth 48h inconclusive, HCV inhibitor inconclusive
CCN(CC)c1ccc(C=Nc2cccc(S(=O)(=O)N3CCOCC3)c2)c(O)c1	none (no result: Pf growth 96h, Pf growth 48h)
COc1ccc2c(CC(=O)OCC(=O)Nc3sc4c(c3C#N)CCC(C)C4)coc2c1 (stereo not given)	none
Cc1cc(C)cc(N(C(=O)c2ccccn2)C(C(=O)NC2CCCCC2)c2cccs2)c1 (stereo not given)	Pf growth 96h inconclusive, Pf growth 48h inconclusive
CC(=O)Nc1ccccc1-c1nc2ccc(C(=O)N3CCN(c4cccc(C)c4)C(C)C3)cc2[nH]c1=O (stereo not given)	Pf growth 96h 6.57µM, HCV inhibitor inconclusive (no result: Pf growth 48h)
COc1ccc(NC(=S)N2CCCN(Cc3cccc(Cl)c3)C2)cc1	Pf growth 48h inconclusive
Cc1ccc(C2=NN(S(=O)(=O)c3ccccc3)C(c3ccco3)C2)cc1 (stereo not given)	Pf growth 96h 12µM, Pf growth 48h 9.3µM, HCV inhibitor 13µM
O=C(/C=N/O)Nc1ccc2sc3ccccc3c2c1	HCV inhibitor 12.6µM
O=C(CCCN1CCN(c2ccccc2)CC1)c1ccc(F)cc1	none (no result: Pf growth 96h, Pf growth 48h, HCV inhibitor)
Cc1sc(NC(=O)c2ccccc2)c(C(=O)c2ccccc2)c1C	Pf growth 96h 11.7µM
CCOC(=O)c1cnc(-n2nc(C)cc2C)nc1NCCc1ccccc1	Pf growth 48h 4.15µM
N#CC(C#N)=c1ccc2c(c1)NC1(CCCCC1)N=2	Pf growth 96h inconclusive, Pf growth 48h inconclusive, HCV inhibitor inconclusive, AMA1-RON2 inh 22µM
O=C(Nc1ccc(Cl)cc1C(F)(F)F)c1ccccc1	Pf growth 96h inconclusive
O=[N+]([O-])c1ccc(/C=N/Nc2nc(N3CCCCC3)nc(N3CCCCC3)n2)cc1	Pf growth 48h inconclusive, HCV inhibitor inconclusive
CC(C)N1CN(c2ccccc2)C(=S)N(c2ccccc2)C1	none
COc1ccc(COC(=O)c2cccc(S(=O)(=O)N3CCN(C(C)=O)CC3)c2)cc1F	Pf growth 96h inconclusive, Pf growth 48h inconclusive
COCCn1c(=N)c(C(=O)NCc2ccco2)cc2c(=O)n3cc(C)ccc3nc21	Pf growth 48h inconclusive
COC(=O)c1cc2occc2n1CC(=O)Nc1ccc(OC)c(OC)c1OC	none (no result: Pf growth 48h)
CC(=O)c1ccc(C(=O)N2CCC(CO)(Cc3cccc(C(F)(F)F)c3)CC2)cc1	Pf growth 96h inconclusive, Pf growth 48h inconclusive, HCV inhibitor inconclusive
O=C(NCC1COc2ccccc2O1)C1CCN(S(=O)(=O)c2ccc(Cl)cc2)CC1 (stereo not given)	Pf growth 96h inconclusive, Pf growth 48h inconclusive, HCV inhibitor 11µM
N=c1c(C(=O)NCc2ccco2)cc2c(=O)n3ccccc3nc2n1CC1CCCO1 (stereo not given)	HCV inhibitor inconclusive (no result: Pf growth 96h, Pf growth 48h)
CN(c1ccc(-c2csc(NC(=O)CCCc3nc4ccccc4c(=O)[nH]3)n2)cc1)S(C)(=O)=O	none (no result: Pf growth 96h, Pf growth 48h, HCV inhibitor)
CC(=O)c1c(C)[nH]c(C(=O)CSc2nnc(-c3ccc(Cl)cc3)n2CC2CCCO2)c1C (stereo not given)	Pf growth 96h 5.9µM, HCV inhibitor inconclusive (no result: Pf growth 48h)
Cc1ccc(NC2CCCN(C(=O)CCc3ccncc3)C2)cc1C (stereo not given)	none
COCc1cc(C)nc(SCC[N+](C)(C)CC(=O)c2ccccc2)c1C#N	Pf growth 48h inconclusive
O=[N+]([O-])c1ccc(C(O)C[n+]2ccccc2)cc1 (stereo not given)	Pf growth 96h 7.4µM
CCOC(=O)C1=CN(Cc2cccc(F)c2)S(=O)(=O)N(CC)C1c1cccc(OC)c1 (stereo not given)	none (no result: Pf growth 96h, Pf growth 48h)
O=C(N/N=C/c1cc(Cl)ccc1O)c1ccncc1	Pf growth 96h inconclusive, Pf growth 48h 2.3µM, HCV inhibitor inconclusive
O=C(O)C1CCN(S(=O)(=O)c2ccc(N3CCC(O)CC3)c([N+](=O)[O-])c2)CC1	Pf growth 96h 9.3µM, Pf growth 48h inconclusive
CCN(CC)CCNC(=O)c1ccc2c(=O)n(C3CCCC3)c(=S)[nH]c2c1	Pf growth 48h 2.33µM, HCV inhibitor inconclusive
Cc1c(C(=O)N2CCC3(CC2)OCCO3)sc2ncnc(N3CCN(c4ccccn4)CC3)c12	Pf growth 96h 12µM, Pf growth 48h inconclusive, HCV inhibitor inconclusive
CCC1Nc2ncnc(N3CCOCC3)c2N(Cc2ccc(Cl)cc2)C1=O (stereo not given)	none (no result: Pf growth 96h, Pf growth 48h)
COc1ccccc1N1CCN(/N=C/C=C/c2ccccc2[N+](=O)[O-])CC1	HCV inhibitor inconclusive, AMA1-RON2 inh 5.6µM
O=C(CCNS(=O)(=O)c1ccc2[nH]c(=O)oc2c1)NCc1ccc(F)cc1	none
